High-throughput results from PubChem.
A selection: hits, their analogues and other compounds. The true share with any hit is near 2%.
JMJD2E inh – inhibitors of human JMJD2E histone demethylase | B2RXH2 | JMJD2E catalytic domain, FDH-coupled NADH fluorescence (FDH is formaldehyde dehydrogenase) | Potency, µM (top dose mostly 57.1 µM), usual class: inhibitors | actives 1.6% (n = 230,000) | AID 2147; active = well fitted inhibition curve with a large enough effect, not every such curve was filed as active; inconclusive = small, poorly fitted or top-dose-only effect, or another doubt; inactive = no such curve, though single readings can be large or run the other way; also: nearly all actives have a fitted effect of over 50% in size
Target sequence (B2RXH2 1-337 limits assumed): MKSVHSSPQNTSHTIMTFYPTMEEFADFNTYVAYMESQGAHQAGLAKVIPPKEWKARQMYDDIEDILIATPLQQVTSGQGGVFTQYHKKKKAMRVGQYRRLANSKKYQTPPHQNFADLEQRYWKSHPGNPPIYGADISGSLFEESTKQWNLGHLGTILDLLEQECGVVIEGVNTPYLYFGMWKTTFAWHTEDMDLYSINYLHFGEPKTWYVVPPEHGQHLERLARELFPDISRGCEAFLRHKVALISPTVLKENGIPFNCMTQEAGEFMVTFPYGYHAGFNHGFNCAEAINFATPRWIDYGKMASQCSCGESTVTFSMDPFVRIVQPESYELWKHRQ
FBPA coupling cs – inhibits coupling enzyme system, counter-screen for aldolase hits. coupling enzyme system counterscreen, AmpLite Red fluorescence. activity change, negative = inhibition, % at 58.2 µM, hits read low. actives 0.67% (n = 290,000). AID 2472; in the data active = activity change below about -30%
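Activity here indicates interference with the coupling reaction, not aldolase inhibition. Compounds at 57.5 uM final met coupling enzymes for 10 min at RT; substrate and AmpLite Red detection followed, with a 525/598 nm fluorescence read after 20 min.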
TRb SRC2 PPI – disrupts binding of human TR beta to SRC2; actives 0.065% (n = 280,000); TRbeta-SRC2 peptide binding, fluorescence polarization; receptor liganded with 1 µM T3; Potency, µM (doses to about 106 µM), actives largely listed as inhibitors; AID 1469; also: nearly all actives have a fitted effect of over 50% in size
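Assay buffer: 20 mM Tris-HCl, 100 mM NaCl, 10% glycerol, 1 mM EDTA, 0.01% NP-40, 1 mM DTT, 1 uM T3, 5% DMSO; TRb LBD 0.6 uM, Texas Red SRC2 20 nM; FP after 5 hr.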
HTT ATP protect – protects HTT-Q103 PC12 cells, measured by ATP; AID 1471; Potency, µM (doses to about 56.4 µM), most hits filed as activators; PC12 HTT-Q103 induced, cytoprotection, ATP luminescence, 40 h; actives 0.14% (n = 230,000); also: nearly all actives have a fitted effect of over 45% in size
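Rat PC12, Q103 Htt exon1-GFP fusion, ecdysone promoter; tebufenozide inducer 100 nM final; compound titration; qHTS, 1500 cells/well; ATPlite luminescent read.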
HTT aggregate – mutant huntingtin aggregation inhibition; Potency, µM (doses to about 46.1 µM), actives largely listed as inhibitors; actives 1.1% (n = 220,000); PC12 HttQ103-GFP aggregates, Acumen cytometry, 40 h; AID 1688; also: nearly all actives have a fitted effect of over 60% in size
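Aggregates are detected as GFP objects 1–25 µm with signal 6 STDEV over background in lysates of induced PC12 cells. These carry Huntingtin exon 1 with 103 glutamines fused to GFP under an ecdysone promoter; compounds titrated.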
TR SRC2 fluor cs – alters Texas Red total fluorescence, flagging assay interference | TRb/SRC2 Texas Red total fluorescence interference | Potency, µM (highest dose often 106 µM) | actives 0.29% (n = 280,000); active = well fitted curve in either direction with a large enough effect; inconclusive = small, poorly fitted or top-dose-only effect
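Human TRb ligand-binding domain at 0.6 uM with 20 nM Texas Red SRC2 peptide in Tris buffer containing 1 uM T3 and 5% DMSO, incubated with compound 5 h at ambient temperature. Total fluorescence (555/632 nm) calculated as parallel + 2 × perpendicular.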
A number is an active result; n = inactive; u = inconclusive; x = no result shown; ! = not confirmed by another sample; [ ] = remark or other dose. Unless noted, calls follow the shape of the dose curve; as a rule, active = well fitted curve in the direction sought with a large enough effect; inconclusive = small, poorly fitted or top-dose-only effect, or another doubt; inactive = no such curve, though single readings can be large; an effect the other way counts as inactive or inconclusive.

SMILES	JMJD2E inh	FBPA coupling cs	TRb SRC2 PPI	HTT ATP protect	HTT aggregate	TR SRC2 fluor cs
OC[C@@H]1O[C@@H](Oc2ccc(O)cc2)[C@H](O)[C@@H](O)[C@@H]1O	x	n	n	x	x	n
CCN(CC)S(=O)(=O)c1cccc(C(=O)N/N=C/c2ccc(N3CCOCC3)cc2)c1	n	n	n	n[10 µM]	n[9.22 µM]	n
CCOC(=O)c1[nH]c(C)c(C(=O)OCC)c1C	n	n	n	n	n	n
O=C(/C=C/c1ccc(I)cc1)c1ccc(B(O)O)cc1	x	n	n	x	x	n
Cc1nnc(N/N=C/c2cc(C)n(-c3ccc(F)cc3)c2C)n1N	u	-42.2	n	n[10 µM]	n	n
O=C[C@@H]1CCCN1C(=O)[C@@H]1CCCN1C(=O)OCc1ccccc1	x	x	n	n	x	n
COc1ccccc1C1C=C(c2ccc(F)cc2)Nc2nc(-c3ccc(Cl)cc3)nn21 (centres undefined)	x	x	n	x	x	n
C=C1C(=O)[C@@]23[C@H](O)C[C@@H]4C(C)(C)CC[C@H](O)[C@@]4(C)[C@@H]2CC[C@@H]1[C@H]3O	n	n	n	x	2.8µM	n
COc1ccc(CN(C(=O)Nc2cccc(Cl)c2)c2ccccn2)cc1OC	x	x	n	x	x	u
OC(CNc1ccccc1)COc1ccc(OCC(O)CNc2ccccc2)cc1 (centres undefined)	n	n	n	n	11.2µM	n
O=C(CS(=O)c1ccccc1[N+](=O)[O-])Oc1ccc(Br)cc1 (centres undefined)	n	n	n	n[10 µM]	n[9.22 µM]	n
Cc1ccc2nc(Nc3ccc(C)c(F)c3)c3nncn3c2c1	x	x	n	x	x	n
CC(C)Cn1c(=O)c(C(=O)NCc2ccccn2)c(O)c2ccccc21	n	n	n	n[10 µM]	7.9µM	n
CCc1nn(CC(=O)Nc2c(C)cc(C)cc2C)c(=O)c2cc3sccc3n12	x	x	n	x	x	0.28µM[quencher]
Cc1ccccc1N1CCN(S(=O)(=O)c2ccc3oc(=O)ccc3c2)CC1	n	n	n	n[10 µM]	10µM	n
O=C(NC1=C(Nc2ccc(Cl)cc2)C(=O)c2ccccc2C1=O)c1ccccc1	u	-30.3	n	n[10 µM]	u	n
CC1(C)Cc2c(c(N3CCOCC3)nc3snc(Br)c23)CO1	n	n	n	u	n	n
Cc1ccc(CN(C(=O)COc2ccc(F)cc2)C2CCS(=O)(=O)C2)o1 (centres undefined)	x	x	n	x	x	n
CC1(C)Cc2ccccc2C(NNC(=O)c2ccccn2)=N1	25.1µM	n	n	n	17.8µM	n
CC(=O)Oc1cc2c(C(=O)NCCCN3CCOCC3)c(C)oc2c2ccccc12	n	-37.7	u	n[0.074 µM]	n	n
CCOc1ccccc1NC(=O)C(CC)n1c(C(=O)OC)cc2occc21 (centres undefined)	x	x	n	x	x	n
CC1=NN2C(=N)/C(=C\c3ccc(SCc4ccccc4)o3)C(=O)N=C2S1	n	n	n	n	n	n
CCOC(=O)c1ccc(Nc2nc3nonc3nc2Nc2cccc(C)c2C)cc1	x	x	n	x	x	n
O=C(Nc1nc(-c2ccc3ccccc3c2)cs1)C1CCN(S(=O)(=O)c2cccs2)CC1	18µM	n	n	n[10 µM]	n	n
CCOC(=O)c1c(-c2ccc(C)cc2)csc1NC(=O)c1cc(=O)c2ccc(C)cc2o1	x	x	n	x	x	35.5µM[quencher]
SMILES	JMJD2E inh	FBPA coupling cs	TRb SRC2 PPI	HTT ATP protect	HTT aggregate	TR SRC2 fluor cs
COc1ccccc1CN1CCC(CNC(=O)c2cnn(-c3ccc(Cl)cc3)c2C2CCN(C(=O)OC(C)(C)C)CC2)CC1	x	x	n	x	x	n
Cc1nc(N2CCOCC2)nc(N2CCCCC2C)c1[N+](=O)[O-] (centres undefined)	n	n	n	n[10 µM]	n[9.22 µM]	n
CC1(C)CC(N=C2C([N+](=O)[O-])=CC=C3C2=NC2(CCCCC2)N3O)CC(C)(C)N1	u	-38	n	n[10 µM]	n[9.22 µM]	n
CCc1cc2c(nc1CC)CCN(CC/C(C)=N/OC[C@H]1O[C@H](c3ccccc3)C=C[C@@H]1Oc1ccc(OC)cc1)C2	35µM	n	n[11.2 µM]	n[10 µM]	u	n[11.2 µM]
CC[C@@H](C(=O)[C@@H](C)[C@@H](O)[C@H](C)CCc1ccc(C)c(O)c1C(=O)O)C1O[C@](CC)(C2CC[C@](O)(CC)[C@H](C)O2)C[C@@H]1C (some centres undefined)	x	n	n	x	x	n
CCOc1ccc2oc(=O)cc(CN3CCN(Cc4ccc(F)cc4)CC3)c2c1	x	x	n	x	x	n
O=C(Nc1cccc(-c2nc3cccnc3s2)c1)c1ccco1	u	n	n	n	15.8µM	n
NNS(=O)(=O)c1ccc(Oc2ccc(S(=O)(=O)NN)cc2)cc1	x	x	n	x	x	n
COc1ccc(-n2[nH]c(C)cc2=O)cc1	n	-31.9	n	n	u	n
Cn1c2c(c(=O)n(C)c1=O)C(C(F)(F)F)(C(F)(F)F)N=C(c1ccc(Cl)cc1)N2	n	n	n	n	1.3µM	n
CCCCN(CC)CCCNC(=O)c1nn(-c2ccc(OC)cc2)c(=O)c2c1c1ccccc1n2C	x	x	n	x	x	n
Oc1cccc2ccc(/C=C/c3c(F)cccc3Cl)nc12	28.2µM	n	n	n	u	n
CCN(C(=O)COc1ncnc2sccc12)c1ccccc1	n	n	n	1µM	n	n
O=C(c1cnn2c(C(F)(F)F)cc(-c3ccccc3)nc12)N1CCCCC1c1cccnc1 (centres undefined)	u	n	n	n[1.9 µM]	n[9.22 µM]	n
O=C(/C=C/c1ccccc1)NC(NC(=S)Nc1cc(Cl)ccc1Cl)C(Cl)(Cl)Cl (centres undefined)	n	n	n	n	2.82µM	n
COc1ccc(/C=C/C(=O)c2ccc(OC)cc2OC)cc1	n	n	n	u	n	n
N#C/C(=C\c1ccc(O)c([N+](=O)[O-])c1)c1nc2ccccc2s1	n	n	n	x	u	n
Cc1ccc(-n2ncc(C(=O)NC3CCCCC3)c2C2CCN(C(=O)OC(C)(C)C)CC2)cc1	x	x	n	x	x	n
COC(=O)C1=C(N)OC2=C(C(=O)CCC2)C1c1cccs1 (centres undefined)	n	n	n	n[10 µM]	n	n
Cc1ccc(C)c(N2CCN(CCCNC(=O)Cn3cccc3C(=O)c3ccccc3C)CC2)c1	n	n	n	n	16µM	n
COc1ccc(CN(Cc2ccco2)c2cnc(S(C)(=O)=O)nc2C(=O)Nc2ccc(C)c(C)c2)cc1	x	x	n	x	x	n
O=C(O)CN(CCN(CC(=O)O)CC(=O)O)CCN(CC(=O)O)CC(=O)O	6.31µM!	n	n	u	n	n
CCOCCCNC(=O)c1cc2c(=O)[nH]c3ccccc3c2n1C	x	x	n	x	x	n
CCCN(C(=O)Cn1cnc2onc(-c3ccc(F)cc3)c2c1=O)c1cccc(Cl)c1	x	x	n	x	x	178µM[quencher]
Nc1c(N2CCCC2)cc(Cl)c2nonc12	u	-33.6	u	n[0.074 µM]	n	n
